Data: PubChem BioAssay (NCI)
The panel holds about 83,000 compounds, 20% with a hit somewhere; the sample as a whole holds those more often.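 Step 1: grow cells in 96-well plates. Step 2: add test compound at a single concentration. Step 3: incubate 48 h. Step 4: record percent growth.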 Values without a mark were called inactive. Active and inactive are the calls of the source. Rule for the calls: active = growth percent below 10; inactive = the rest.

Assays:
Test in all cases: NCI-60 one-dose screen, 48 h (100 = growth as untreated, 0 = no growth, -100 = all killed)
Details in all cases: 10 µM unless noted
[1] = system: SR leukemia
[2] = system: RPMI-8226 leukemia
[3] = system: OVCAR-8 ovarian
[4] = system: OVCAR-5 ovarian
[5] = system: OVCAR-4 ovarian
[6] = system: SK-OV-3 ovarian
[7] = system: IGROV1 ovarian
[8] = system: OVCAR-3 ovarian
[9] = system: HS 578T breast
[10] = system: NCI/ADR-RES ovarian
[11] = system: T-47D breast
[12] = system: BT-549 breast
[13] = system: MDA-MB-435 melanoma
[14] = system: SW-620 colon
[15] = system: MCF7 breast
[16] = system: HCT-116 colon
[17] = system: HCC-2998 colon
[18] = system: KM12 colon

SMILES: CC1(C)CC[C@]2(C(=O)N3CCOCC3)CC[C@]3(C)C(=CC[C@@H]4[C@@]5(C)CC[C@H](OC(=O)c6cccnc6)C(C)(C)[C@@H]5CC[C@]43C)[C@@H]2C1
- growth [1]: 53.7%
- growth [2]: 35.5%
- growth [3]: 76.6%
- growth [4]: 75.5%
- growth [5]: 60.7%
- growth [6]: 88.2%
- growth [7]: 69.7%
- growth [8]: 53.2%
- growth [9]: 86.7%
- growth [10]: 89.9%
- growth [11]: 54.7%
- growth [12]: 72.3%
- growth [13]: 70.2%
- growth [14]: 45.4%
- growth [15]: 67.4%
- growth [16]: 31.8%
- growth [17]: 58.7%
- growth [18]: 53.5%

SMILES: FC(F)(F)c1cc(Nc2ccc3cc(OCCCN4CCOCC4)ccc3n2)ccc1Cl
- growth [1]: -12.3% (active)
- growth [2]: 7.22% (active)
- growth [3]: 31.3%
- growth [4]: 59.1%
- growth [5]: 48.6%
- growth [6]: 58.3%
- growth [7]: 54.3%
- growth [8]: 48.1%
- growth [9]: 6.22% (active)
- growth [10]: 44.9%
- growth [11]: 26%
- growth [12]: 87.9%
- growth [13]: 35%
- growth [14]: -13.7% (active)
- growth [15]: 6.85% (active)
- growth [17]: -18.5% (active)
- growth [18]: 16.7%

SMILES: O=C1OC(c2nc3ccccc3s2)=C/C1=C\c1ccc(O)cc1
- growth [1]: 100%
- growth [2]: 114%
- growth [3]: 106%
- growth [4]: 85.5%
- growth [5]: 100%
- growth [6]: 103%
- growth [7]: 95.1%
- growth [8]: 110%
- growth [9]: 89.6%
- growth [10]: 106%
- growth [11]: 95.7%
- growth [12]: 111%
- growth [13]: 102%
- growth [14]: 94.4%
- growth [15]: 100%
- growth [17]: 108%
- growth [18]: 95%

SMILES: CC/C=C\CCC/C=C1/C(=O)C=C[C@@H]1C/C=C\CCCC(=O)O
- growth [1]: 8.78% (active)
- growth [2]: 6.36% (active)
- growth [3]: 9.28% (active)
- growth [4]: 72.6%
- growth [5]: 92.5%
- growth [6]: 124%
- growth [7]: 104%
- growth [8]: 43.6%
- growth [9]: 45.7%
- growth [10]: 19%
- growth [11]: 55.3%
- growth [12]: 32.3%
- growth [14]: 9.71% (active)
- growth [15]: 20.2%
- growth [16]: -30.2% (active)
- growth [17]: 68.2%
- growth [18]: 32%

SMILES: N#Cc1c(N)nn(C(=O)c2ccc(NC(=O)c3ccccn3)cc2)c1-c1ccc(Cl)cc1
- growth [1]: 50%
- growth [2]: 43.6%
- growth [3]: 18.4%
- growth [4]: 62.7%
- growth [5]: -2.76% (active)
- growth [6]: 67.2%
- growth [7]: 11.1%
- growth [8]: 6.15% (active)
- growth [9]: 28.6%
- growth [10]: 28.5%
- growth [11]: -16.7% (active)
- growth [12]: 15.5%
- growth [13]: 33.9%
- growth [14]: 13.9%
- growth [16]: 12.4%
- growth [17]: 14.9%
- growth [18]: -26.3% (active)

SMILES: CC(CN1CCCCC1)C(=O)c1ccccc1 (configuration not stated)
- growth [1]: 97.3%
- growth [2]: 78%
- growth [3]: 102%
- growth [4]: 101%
- growth [5]: 114%
- growth [6]: 106%
- growth [7]: 109%
- growth [8]: 109%
- growth [9]: 103%
- growth [10]: 108%
- growth [11]: 99.2%
- growth [12]: 116%
- growth [13]: 104%
- growth [14]: 104%
- growth [16]: 112%
- growth [17]: 119%
- growth [18]: 105%

SMILES: COc1cc2ncn3c(=O)c4c5c(sc4nc3c2cc1OC)CCCC5
- growth [1]: 134%
- growth [2]: 105%
- growth [3]: 107%
- growth [4]: 98.8%
- growth [5]: 92.7%
- growth [6]: 97.5%
- growth [7]: 98.8%
- growth [8]: 100%
- growth [9]: 94.7%
- growth [10]: 96%
- growth [11]: 100%
- growth [12]: 99.9%
- growth [14]: 90.1%
- growth [15]: 91.4%
- growth [16]: 95.5%
- growth [17]: 102%
- growth [18]: 97.4%

SMILES: COC(=O)[C@]12CC[C@@H](C)[C@H](C)[C@@H]1C1=CC[C@@H]3[C@@]4(C)C(C=O)=C[C@@](C)(COS(C)(=O)=O)[C@@H]4C(=O)C[C@@]3(C)[C@]1(C)CC2
- growth [1]: 24.9%
- growth [2]: 23.4%
- growth [3]: 44.6%
- growth [4]: 67.1%
- growth [5]: 37.7%
- growth [6]: 66.4%
- growth [7]: 52.1%
- growth [8]: 31.4%
- growth [9]: 62.3%
- growth [10]: 38.6%
- growth [11]: 33%
- growth [12]: 42.9%
- growth [13]: 62.3%
- growth [14]: 35.9%
- growth [17]: 43.4%
- growth [18]: 23.1%

SMILES: CCCCOc1nc2ccccc2cc1C1CNC(=O)c2ccccc2N1 (configuration not stated)
- growth [1]: 19.8%
- growth [2]: 25.6%
- growth [3]: 22.4%
- growth [4]: 55.3%
- growth [5]: 47.7%
- growth [6]: 14.8%
- growth [7]: 38%
- growth [8]: -9.73% (active)
- growth [9]: 34.1%
- growth [10]: 3.84% (active)
- growth [11]: 20.9%
- growth [12]: 41%
- growth [13]: -63.8% (active)
- growth [14]: 20.9%
- growth [15]: 21.2%
- growth [16]: 15.6%
- growth [17]: 56.5%
- growth [18]: 23.9%

SMILES: CCOC(=O)c1c2c(n3ccc(NC(=O)OC(C)(C)C)cc13)C(=O)c1ncccc1C2=O
- growth [1]: 7.58% (active)
- growth [2]: -6.66% (active)
- growth [3]: -11.4% (active)
- growth [4]: -5.26% (active)
- growth [5]: 11.9%
- growth [6]: -32.9% (active)
- growth [7]: -4.89% (active)
- growth [8]: -33.6% (active)
- growth [9]: -25.3% (active)
- growth [10]: -35.9% (active)
- growth [11]: 5.16% (active)
- growth [12]: -36.7% (active)
- growth [13]: -62.2% (active)
- growth [14]: -74.9% (active)
- growth [15]: -72.2% (active)
- growth [16]: -65.8% (active)
- growth [17]: -59.4% (active)
- growth [18]: -46.4% (active)

SMILES: O=C1CC(N2C(=O)/C(=C/C(Cl)=C\c3ccc([N+](=O)[O-])cc3)SC2=S)C(=O)N1c1ccc(O)cc1 (configuration not stated)
- growth [1]: -13.4% (active)
- growth [2]: -15.1% (active)
- growth [3]: 11.6%
- growth [4]: -56.5% (active)
- growth [5]: 14.1%
- growth [6]: 33.5%
- growth [7]: -45.8% (active)
- growth [8]: -16.4% (active)
- growth [9]: 15.5%
- growth [10]: 3.58% (active)
- growth [11]: 17.2%
- growth [12]: -17.3% (active)
- growth [13]: -12% (active)
- growth [14]: 0.226% (active)
- growth [15]: -11.6% (active)
- growth [16]: -31.2% (active)
- growth [17]: -81.6% (active)
- growth [18]: -72.4% (active)

SMILES: O=C(NC(CSSCC(NC(=O)c1ccccc1)C(=O)O)C(=O)O)c1ccccc1 (configuration not stated)
- growth [1]: 15.3%
- growth [2]: 104%
- growth [3]: 104%
- growth [4]: 105%
- growth [5]: 128%
- growth [6]: 102%
- growth [7]: 96.7%
- growth [8]: 99.6%
- growth [9]: 96.3%
- growth [10]: 97.3%
- growth [11]: 99.4%
- growth [12]: 91.1%
- growth [13]: 103%
- growth [14]: 103%
- growth [15]: 117%
- growth [16]: 98.9%
- growth [18]: 97.9%

SMILES: O=[N+]([O-])c1ccc(Sc2cccc[n+]2[O-])c2nonc12
- growth [1]: 1.31% (active)
- growth [2]: -12.2% (active)
- growth [3]: 82.5%
- growth [4]: 120%
- growth [5]: 40.9%
- growth [6]: 108%
- growth [7]: 6.59% (active)
- growth [8]: -8.18% (active)
- growth [9]: 24.8%
- growth [10]: 84.8%
- growth [11]: 54.9%
- growth [12]: 109%
- growth [13]: 97.9%
- growth [14]: 23.5%
- growth [15]: 25.5%
- growth [16]: 2.05% (active)
- growth [17]: 98.4%
- growth [18]: 68.6%

SMILES: COc1cc(N=Nc2cc(Cc3ccc(N(C)C)cc3)c(N)cc2N(C)C)c2ncccc2c1
- growth [1]: -13.5% (active)
- growth [2]: -53.4% (active)
- growth [3]: -37% (active)
- growth [4]: 42.8%
- growth [5]: -48.9% (active)
- growth [6]: -0.131% (active)
- growth [7]: 7.41% (active)
- growth [8]: -28.7% (active)
- growth [9]: 18.3%
- growth [10]: -17.8% (active)
- growth [11]: -12.1% (active)
- growth [12]: 29.6%
- growth [13]: 18.7%
- growth [14]: -33.7% (active)
- growth [15]: -1.6% (active)
- growth [16]: -23.7% (active)
- growth [17]: 26.1%
- growth [18]: -11.4% (active)

SMILES: C=C1C(=O)O[C@H]2[C@H]1CC/C(COC(=O)C(=O)c1c[nH]c3ccccc13)=C\CC[C@@]1(C)O[C@@H]21
- growth [1]: 1.82% (active)
- growth [2]: -29.8% (active)
- growth [3]: -6.78% (active)
- growth [4]: -5.59% (active)
- growth [5]: 17.9%
- growth [6]: 85.1%
- growth [7]: -69.8% (active)
- growth [8]: -82.2% (active)
- growth [9]: 10.7%
- growth [10]: 17.9%
- growth [11]: -56.8% (active)
- growth [12]: -67.3% (active)
- growth [13]: -59.4% (active)
- growth [14]: -64.9% (active)
- growth [16]: -88.6% (active)
- growth [17]: -79.5% (active)
- growth [18]: -56.5% (active)

SMILES: CN(C)c1ccc(-c2ccc3[nH]c(=O)nc(-c4ccccc4)c3c2)cn1
- growth [1]: 16.2%
- growth [2]: 56.5%
- growth [3]: 63.8%
- growth [4]: 65.9%
- growth [5]: 70.4%
- growth [6]: 63.5%
- growth [7]: 49.7%
- growth [8]: 5.38% (active)
- growth [9]: 55.6%
- growth [10]: 49.4%
- growth [11]: 61%
- growth [12]: 41.9%
- growth [13]: -11.9% (active)
- growth [14]: 24.5%
- growth [16]: 16.4%
- growth [17]: 66.3%
- growth [18]: 19.8%
